Data on 68 molecules can be found in PubChem BioAssay AID2551 (National Center for Advancing Translational Sciences (NCATS), 2010).

The campaign covered roughly 310,000 compounds. About 17,000 (5.5%) were called active. Inconclusive results (about 11%) are left out. Calls follow the shape of the dose curve; as a rule, active = well fitted inhibition curve with a large enough effect; inconclusive = small, poorly fitted or top-dose-only effect, or effect the other way; inactive = no such curve, though single readings can be large or run the other way. Many of the other results were omitted from the sample, so actives are more common in it than they were.
% is scaled to controls: 0 for no effect and ±100 for the full control effect; potency is read from the fitted curve at half-maximal effect.

Nuclear receptor ROR-gamma (Mus musculus), sequence (P51450 whole entry, looked up, the tested form may be a part): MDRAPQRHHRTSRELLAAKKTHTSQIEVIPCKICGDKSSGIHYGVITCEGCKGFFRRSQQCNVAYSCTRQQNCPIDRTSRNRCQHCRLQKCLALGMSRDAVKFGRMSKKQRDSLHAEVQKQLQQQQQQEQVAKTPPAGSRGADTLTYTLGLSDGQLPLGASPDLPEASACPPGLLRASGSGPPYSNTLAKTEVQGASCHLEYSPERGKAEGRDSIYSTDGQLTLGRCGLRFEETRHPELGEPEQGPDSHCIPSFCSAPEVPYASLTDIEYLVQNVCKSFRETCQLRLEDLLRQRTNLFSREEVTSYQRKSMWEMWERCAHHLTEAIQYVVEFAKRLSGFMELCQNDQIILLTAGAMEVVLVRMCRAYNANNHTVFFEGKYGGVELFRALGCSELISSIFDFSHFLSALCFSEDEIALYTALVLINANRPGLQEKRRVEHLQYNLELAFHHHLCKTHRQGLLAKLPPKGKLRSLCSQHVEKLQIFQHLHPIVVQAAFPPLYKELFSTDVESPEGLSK

The test deals with Nuclear receptor ROR-gamma (Mus musculus) (UniProt P51450). In words: qHTS for inhibitors of ROR gamma transcriptional activity. Also: nearly all actives have a fitted effect of over 60% in size. Conditions: Drosophila S2 Gal4-RORgamma UAS-luciferase reporter, 20 h; series mostly up to 53.6 µM; activity change, negative = inhibition: at the top concentration. From the text:
NIH Molecular Libraries Probe Production Network [MLPCN] NIH Chemical Genomics Center [NCGC] MLPCN Grant: R03 DA026211-01 Assay Provider: Dan Littman, New York University Assay Overview: The retinoic acid-related orphan receptor (ROR) gamma is a transcription factor that has a central role in the differentiation of Th17 cells, a subset of T helper cells that secrete the inflammatory cytokines IL-17, IL-17F, and IL-22. Th17 cells have been implicated in graft versus host disease, autoimmune disease and asthma. ROR gamma is induced in naive T helper cells in the presence of TGF-beta combined with IL-6, IL-21, or IL-23, and thereafter directs the expression of the Th17 lineage cytokines. To study the mechanism of action of ROR gamma, an insect cell-based assay was screened. This Drosophila Schneider cell line was stably transfected with two vectors: a gene expressing a fusion of the Gal4 DNA binding domain and ROR gamma transactivation domain under the control of the metallothionine promoter and a Photinus luciferase reporter regulated by the Gal4 binding site enhancer, UAS. […] Small molecule inhibitors of ROR gamma activity are detected by a decrease in luciferase reporter activity.
Assay Protocol Summary: For screening, 600 cells in 4 uL/well were dispensed into white solid 1536-well plates (Grenier) using a solenoid-based dispenser. Following transfer of 23 nL compound or DMSO vehicle by a pin tool, the plates were incubated 1 hr at ambient temperature, and 1 uL/well copper sulfate (700 uM final concentration) was added. The plates were centrifuged 15 s at 1000 RPM and incubated 20 hr at ambient temperature. After addition of 1.5 uL Photinus luciferase detection reagent, the plates were incubated 10 min at ambient temperature and then read by an ViewLux (Perkin Elmer) to detect luminescence. Keywords: NIH Roadmap, MLPCN, MLI, MLSMR, qHTS, NCGC, qHTS, nuclear hormone receptor, retinoic acid-related orphan receptor, ROR gamma
(In qHTS, concentration-response curves come from the screen itself.)
As to `O=C(NCCc1ccc(Cl)cc1)c1cccc(N2CCCC2=O)c1`, the “activity change, negative = inhibition” value was 41.2% (inactive).
Consider `COC(=O)c1ccc(C(=O)NC2CC(C)(C)Cc3c2cnn3-c2ccc(F)cc2)nc1` (stereo not drawn), for which the “activity change, negative = inhibition” value is 27.3% (inactive).
On the same count and under the same terms, the result for `O=c1[nH]c(CN2CCOCC2)nc2cc(Cl)ccc12` reads 39.4% (inactive); that for `Cc1cc(C)nc(N/N=C/c2ccncc2)n1`, -20.5% (inactive).
As to `Cc1cc(=O)oc2c3c(cc(OCC(=O)N[C@H](C(=O)O)c4ccccc4)c12)OC(C)(C)CC3`, the “activity change, negative = inhibition” value was 25.6% (inactive).
Regarding `COc1ccc(Cc2nnc(NC(=O)c3cc(OC)c(OC)c(OC)c3)s2)cc1OC`, the Potency was 7.08 µM (active).
As to `O=[N+]([O-])/C=C/c1ccc2c(ccn2Cc2ccccc2)c1`, the Potency was 12.6 µM (active).
`O=C(/C=C/c1ccc([N+](=O)[O-])o1)NNC(=O)c1ccc(F)cc1`: the Potency is 2.82 µM (active).
`CCOC(=O)N1CCN(CC(=O)c2c(C)[nH]c3ccccc23)CC1`: the “activity change, negative = inhibition” value was -1.33% (inactive).
Consider `N=c1c2c(-c3ccccc3)c(-c3ccccc3)oc2ncn1Cc1ccco1`, for which the “activity change, negative = inhibition” value is 22.8% (inactive).
Same read-out and setting: the result for `CCOC(=O)C1=C(O)CSC1=Nc1cccc(Cl)c1` reads -0.427% (inactive); that for `O=C(Nc1ccncc1)c1ccc(Cl)c([N+](=O)[O-])c1`, -5.13% (inactive).
In the case of `Cc1ccc(C(=O)Nc2nnc(-c3cccs3)s2)cc1C`, the “activity change, negative = inhibition” value was 1.53% (inactive).
On to `O=C(Nc1cccc(C(F)(F)F)c1)c1cc(Br)cc(Br)c1O`, for which the Potency was 5.01 µM (active).
For `O=C(Nc1ccccc1C(=O)Nc1ccncc1)c1ccc([N+](=O)[O-])cc1`, the “activity change, negative = inhibition” value was 25.4% (inactive).
For `CCCNC(=O)COc1coc(CN2CCN(Cc3ccccc3)CC2)cc1=O`, the “activity change, negative = inhibition” value is -15.2% (inactive).
`S=C(NNC(=S)NC1CC2C=CC1C2)NC1CC2C=CC1C2` (stereo not drawn): the “activity change, negative = inhibition” value was -1.63% (inactive).
For `Cc1ccc(C)c(NC(=O)c2ccc3nccnc3c2)c1`, the “activity change, negative = inhibition” value was 15% (inactive).
As to `CN(CC(=O)Nc1ccccc1C(F)(F)F)C(=O)Cc1ccccc1F`, the “activity change, negative = inhibition” value is -27.9% (inactive).
As for `O=C(CN1C(=O)/C(=C\c2ccccc2F)SC1=S)Nc1nc2ccccc2s1`, the Potency was 11.2 µM (active).
Consider `CCOc1ccc(C(=O)Nc2cccc(SC)c2)cc1`, for which the “activity change, negative = inhibition” value was 17.7% (inactive).
`Cc1nn2c(NCCN(C)C)c3c(nc2c1-c1ccccc1)CCC3`: the Potency is 0.141 µM (active).
`COc1ccc(-n2c(C)cc(C(=O)CSc3nnc(-c4cccs4)o3)c2C)cc1`: the “activity change, negative = inhibition” value was -33.4% (inactive).
As for `Cc1cccn2c(=O)c(C=O)c(Nc3ccc(S(N)(=O)=O)cc3)nc12`, the “activity change, negative = inhibition” value was -41.3% (inactive).
Regarding `Cc1ccc(NC(=O)CN(C)Cc2ccc(F)cc2)c([N+](=O)[O-])c1`, the “activity change, negative = inhibition” value was 22.8% (inactive).
Take `O=C(CN(Cc1ccccc1)C(=O)CCC(=O)Nc1ccccn1)NCCc1ccccc1`: the “activity change, negative = inhibition” value was 24.4% (inactive).
Same read-out and setting: the result for `O=C(CN1CCN(c2ccccn2)CC1)Nc1ccc(Br)cc1` reads 6% (inactive).
Take `COc1ccc(C(=O)NC(C)c2nccs2)cc1OC1CCN(C(C)C)CC1` (stereo not drawn): the “activity change, negative = inhibition” value is 3.59% (inactive).
As for `Cc1occc1C(=O)NNC(=S)NCC(C)C`, the “activity change, negative = inhibition” value was -19.8% (inactive).
With `O=C(NCCNc1ccccc1[N+](=O)[O-])c1ccccc1F`, the “activity change, negative = inhibition” value was 20.5% (inactive).
In the case of `CCCCc1nc2cc(C(=O)N3CCCCC3CCO)ccc2o1` (stereo not drawn), the “activity change, negative = inhibition” value was -7.2% (inactive).
On to `CN(Cc1ccccc1)C(=O)CCc1ccccc1`, for which the “activity change, negative = inhibition” value was 25.2% (inactive).
Regarding `COc1ccc(S(=O)(=O)n2cnc3ccccc32)c(C)c1`, the “activity change, negative = inhibition” value is 40% (inactive).
For `CNC(=S)N/N=C/c1ccc(N2CCOCC2)s1`, the Potency is 1.26 µM (active).
In the case of `CC(=O)c1ccc(Oc2cc(C)nc(-n3nc(C)cc3C)n2)cc1`, the Potency was 14.1 µM (active).
With `C=CCn1c(SCC(=O)NCCCO)nc2sc3c(c2c1=O)CCC3`, the “activity change, negative = inhibition” value was 12.8% (inactive).
Take `O=C(NCC1COc2ccccc2O1)C1(c2ccccc2)CCCC1` (stereo not drawn): the “activity change, negative = inhibition” value was 27.7% (inactive).
Still for that read-out and setting: the result for `CC(C)c1ccc(NC(=S)NNc2ccc(Cl)c(C(=O)O)c2)cc1` reads -2.28% (inactive); that for `CCOc1cc(C2/C(=C(/O)c3ccc(S(=O)(=O)N4CCCCC4)cc3)C(=O)C(=O)N2CCOC)ccc1O` (stereo not drawn), 3.43% (inactive).
Take `O=C(NC(Cc1ccc(O)cc1)C(=O)O)/C(=C/c1ccccc1)NC(=O)c1ccccc1` (stereo not drawn): the “activity change, negative = inhibition” value was -2.76% (inactive).
For `CCNC(=S)N(CCN(CC)CC)Cc1cc2cc3c(cc2[nH]c1=O)OCCO3`, the “activity change, negative = inhibition” value is 9.92% (inactive).
For the molecule `O=C(Nc1cccc([N+](=O)[O-])c1)N1CCc2ccccc2C1`, the “activity change, negative = inhibition” value is 42.6% (inactive).
For `Cc1ccccc1OCC(=O)Nc1nnc(S(=O)(=O)N2CCCC2)s1`, the “activity change, negative = inhibition” value was 14.6% (inactive).
As to `COc1cccc(NC(=O)CN2CCN(CC(=O)Nc3ccccc3Cl)CC2)c1`, the “activity change, negative = inhibition” value was 7.2% (inactive).
On to `OCCN1CCN(c2nnc(-c3ccccc3)c3ccccc23)CC1`, for which the “activity change, negative = inhibition” value is -1.93% (inactive).
Take `COc1ccc(S(=O)(=O)N2CCOCC2)cc1C(=O)NC1CCCCC1`: the “activity change, negative = inhibition” value is 13.7% (inactive).
As to `CCN(CC)c1ccc(/C=N/Nc2nc(C)cc(C)n2)c(O)c1`, the Potency is 1.78 µM (active).
`COc1cc(C2C3=C(CCCC3=O)OC3=C2C(=O)CCC3)ccc1OCC(=O)Nc1ccccc1`: the “activity change, negative = inhibition” value was 3.03% (inactive).
Take `COc1ccc(NC(=O)CS(=O)(=O)c2ccccc2)cc1`: the “activity change, negative = inhibition” value is 16.7% (inactive).
Consider `CC1CC(c2ccccc2)n2nc(NC(=O)c3cccs3)nc2N1` (stereo not drawn), for which the Potency was 14.1 µM (active).
In the case of `CCc1ccc(N(C(=O)c2csnn2)C(C(=O)NC2CCCCC2)c2cccnc2)cc1` (stereo not drawn), the “activity change, negative = inhibition” value was 15.8% (inactive).
Turning to `FC(F)(F)Oc1ccc(NC(=S)NCc2ccccc2)cc1`, the Potency was 7.08 µM (active).
`C=CCNC(=O)c1ccccc1SCc1c(C)noc1C`: the “activity change, negative = inhibition” value was -15.9% (inactive).
With `Cc1ccc(C(=O)N/C(=C\c2cn(S(=O)(=O)N(C)C)c3ccccc23)C(=O)N2CCCC2)cc1`, the “activity change, negative = inhibition” value was 12.2% (inactive).
On to `CCOC(=O)c1c(NC(=O)CCl)sc(C(=O)N(CC)CC)c1C`, for which the Potency was 20 µM (active).
Regarding `COc1ccc(N(CC(=O)N2CCCCCC2)S(=O)(=O)c2ccccc2)cc1`, the “activity change, negative = inhibition” value was 2.49% (inactive).
Turning to `COCCNC(=O)C1CCN(C(=O)C2CC(=O)N(c3ccc(C)cc3)C2)CC1` (stereo not drawn), the “activity change, negative = inhibition” value is -3.92% (inactive).
Turning to `COc1ccc(C(=O)NC2CCN(C(=S)Nc3ccccc3)CC2)cc1`, the “activity change, negative = inhibition” value was -22.9% (inactive).
On to `Cc1ccc(CC2CC(=O)N(c3cc(C)ccc3C)C2=O)cc1` (stereo not drawn), for which the “activity change, negative = inhibition” value is 29.6% (inactive).
Consider `CC1CCN(C(=O)Cn2nnnc2CN2CCOCC2)CC1`, for which the “activity change, negative = inhibition” value was -26.6% (inactive).
On to `CCOC(=O)c1c(NC(=S)NC(=O)/C=C/c2cccs2)sc(C)c1C`, for which the Potency is 1.26 µM (active).
In the case of `O=C(CC(=O)N/N=C\c1ccc(F)cc1)NCCc1ccccc1`, the “activity change, negative = inhibition” value was 24.3% (inactive).
The same measure, in the same setting: the result for `O=C(NCCN1CCOCC1)c1ccc2c(c1)ncn2C1CCCC1` reads 6.51% (inactive); that for `Cc1ccc(/C=C/C(=O)Nc2ccc([N+](=O)[O-])c(NC(=O)/C=C/c3ccc(C)o3)c2)o1`, 4.73% (inactive); that for `CS(=O)(=O)N(CC(=O)N1CCOCC1)c1cccc(Cl)c1Cl`, -9.65% (inactive).
As to `Cc1ccc(NC(=O)C2CCCN2C(=O)OCc2ccccc2)cc1C` (stereo not drawn), the “activity change, negative = inhibition” value is 3.47% (inactive).
Take `COc1cc(OC)cc(-c2nc(=S)n3ccsc3n2)c1`: the “activity change, negative = inhibition” value was -4.05% (inactive).
Take `CCC1=Nc2cc(C(=O)NCCN3CCCC3)ccc2Sc2ccc(C)cc21`: the “activity change, negative = inhibition” value is 2.84% (inactive).
